LmPK inhibitor: qHTS Assay for Inhibitors of Leishmania Mexicana Pyruvate Kinase (LmPK). Q27686. purified LmPK, Kinase-Glo ATP luminescence, 1 h. Potency, µM (titrated, usually from 57.5 µM), without a hit: top-dose activity change, negative = inhibition, actives largely listed as inhibitors. 0.37% of 290,000 active. AID 1721, 2009; also: potency is read from the fitted curve at half-maximal effect
Target sequence (Q27686 whole entry, looked up): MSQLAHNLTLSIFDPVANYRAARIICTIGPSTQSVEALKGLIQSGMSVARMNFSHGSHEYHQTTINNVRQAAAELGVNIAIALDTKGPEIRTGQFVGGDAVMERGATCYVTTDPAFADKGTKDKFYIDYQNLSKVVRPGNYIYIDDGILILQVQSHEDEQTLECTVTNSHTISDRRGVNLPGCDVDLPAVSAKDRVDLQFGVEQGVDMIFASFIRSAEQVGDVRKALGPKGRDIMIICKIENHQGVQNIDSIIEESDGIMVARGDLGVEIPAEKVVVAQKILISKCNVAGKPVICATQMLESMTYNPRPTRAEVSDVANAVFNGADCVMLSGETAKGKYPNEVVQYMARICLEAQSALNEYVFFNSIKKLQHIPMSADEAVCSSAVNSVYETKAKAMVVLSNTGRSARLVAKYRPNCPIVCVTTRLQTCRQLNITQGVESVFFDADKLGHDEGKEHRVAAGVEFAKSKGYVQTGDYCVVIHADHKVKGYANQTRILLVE
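Kinase-Glo luminescence read after 1 h RT reaction of 0.1 nM LmPK with 0.5 mM PEP and 0.1 mM ADP. Activity scaled between uninhibited and enzyme-free controls.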
VACV Venus inh: qHTS for Stage-Specific Inhibitors of Vaccinia Orthopoxvirus: Venus Reporter Primary qHTS; Vaccinia virus Venus reporter expression, fluorescence; Potency, µM (doses to about 36.5 µM), without a hit: top-dose activity change, negative = inhibition, most hits filed as inhibitors; AID 720580, 2013; 0.46% of 330,000 active; calls by dose curve; tested in A549 cells; also: potency is read from the fitted curve at half-maximal effect; nearly all actives have a fitted effect of over 30% in size
TbPYK inhibitor: qHTS of Trypanosoma Brucei Inhibitors. TbPYK enzyme, Kinase-Glo Plus ATP luminescence, 45 min. Potency, µM (highest dose often 76.8 µM), without a hit: top-dose activity, negative = inhibition, hits mostly inhibitors. AID 624173, 2012. 0.12% of 410,000 active; also: potency is read from the fitted curve at half-maximal effect; nearly all actives have a fitted effect of over 50% in size
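Luminescent Kinase-Glo Plus end-point after 45 min room-temperature reaction of T. brucei pyruvate kinase started with 130 uM ADP (final). Buffer TEA 50 mM pH 7.2 with KCl, MgCl2, BSA, Tween-20; titration-based qHTS with fitted concentration-effect curves.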
VACV mCherry inh: qHTS for Stage-Specific Inhibitors of Vaccinia Orthopoxvirus: mCherry Reporter Primary qHTS. Vaccinia virus mCherry reporter infection, fluorescence. Potency, µM (titrated, usually from 36.5 µM), for inactives: top-dose activity change, negative = inhibition, usual class: inhibitors. AID 720579, 2013. 0.63% of 310,000 active; calls by dose curve; tested in A549 cells; also: potency is read from the fitted curve at half-maximal effect; nearly all actives have a fitted effect of over 35% in size
HCMV antiviral: qHTS Assay for inhibitors of the human cytomegalovirus (HCMV); 4.5% of 410,000 active; HFF cells, HCMV-luciferase reporter, 72 h; hits give low values; AID 1259415, 2018; activity change, negative = inhibition, % at 57.5 µM; in the data active = activity change below about -60%; inconclusive = no clear call, values can overlap the other calls; inactive = above about -39%
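Inhibition of viral replication was scored as loss of reporter luminescence in HFFs infected with HCMV-luciferase (MOI 1 PFU/cell) for 72 h; compounds tested at 2 doses, normalized to buffer and Salinomycin controls.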
Active calls of the source: *; i = inactive; ? = inconclusive; . = no result shown; [ ] = dose if it differs, or a comment. Sampled rows, rich in hits. Any-hit rate of the full collection: about 5%. Unless noted, calls follow the shape of the dose curve; as a rule, active = well fitted curve in the direction sought with a large enough effect; inconclusive = small, poorly fitted or top-dose-only effect, or another doubt; inactive = no such curve, though single readings can be large; an effect the other way counts as inactive or inconclusive. % is scaled to controls: 0 for no effect and ±100 for the full control effect.

SMILES	LmPK inhibitor	VACV Venus inh	TbPYK inhibitor	VACV mCherry inh	HCMV antiviral
COc1cc(C(=O)Nc2ccc3c(c2)CCN3C(C)=O)cc(OC)c1OC	-2%	-20%	-15%	?	-74*
CN1C(=O)c2ccccc2C(C(=O)O)C1c1cccc(F)c1 (stereo unspecified)	2%	-7%	-4%	-10%	-31
COc1ccc(/C=N/NS(=O)(=O)c2ccc(F)cc2)cc1COc1cc(F)ccc1[N+](=O)[O-]	2%	-12%	-14%	-2%	-66*
CCSc1oc(-c2ccc(F)cc2)nc1S(=O)(=O)c1ccc(C)cc1	.	-12%[7.34 µM]	3%	-15%[7.34 µM]	-65*
COc1ccc(NC(=O)CSc2nc(N)cc(N)n2)cc1S(=O)(=O)N1CCCCC1	.	.	0%	.	-17
CCc1ccc(C(=O)COC(=O)c2cccc(N3C(=O)c4c(C)nc5ccccc5c4C3=O)c2)cc1	-6%	.	1%	.	-6
Cc1nc2ccccc2c2oc(C(=O)Nc3ccc(C(C)C)cc3)cc12	0%	.	3%	.	-68*
CCC(C)C(NC(N)=O)C(=O)Nc1ccc(S(=O)(=O)Nc2ccc(OC)cc2)cc1 (stereo unspecified)	4%	0%	1%	-2%	-102*
Cc1cccc2nc(-c3ccccn3)c(Nc3ccccc3)n12	.	?	-7%	?	-82*
Cc1onc(-c2ccccc2)c1C(=O)NC(CC(=O)O)c1ccc(OC(C)C)cc1 (stereo unspecified)	-2%	-6%	-1%	-9%	7
COCC(=O)Nc1ncc(S(=O)(=O)c2ccc([N+](=O)[O-])cc2)s1	-1%	-30%	-2%	?	-39
O=C(COC(=O)C1=COCCO1)Nc1cc(S(=O)(=O)N2CCCCC2)ccc1Cl	5%	-9%	1%	-9%	-23
CCOc1ccc(-n2c(C)cc(/C=N\NC(=O)CC(=O)NC3CCCCC3)c2C)cc1	-2%	-15%	-13%	-17%	-81*
CCN(C(=O)c1cc(S(=O)(=O)N2CCCCC2)c[nH]1)c1ccc(OC)cc1	2%	-19%	1%	-23%	-67*
Cn1c(CN2CCCCC2)nc2cc(NC(=O)c3ccc(Cl)cc3)ccc21	-4%	-24%	-11%	?	-67*
Cc1ccc(S(=O)(=O)N2[C@@H](Cc3ccccc3)CO[C@H]2CC(=O)c2ccccc2)cc1	.	?	.	i	-69*
CCOC(=O)CCP(=O)(O)C(O)c1ccccc1 (stereo unspecified)	1%	3%	3%	.	36
COC(=O)C1=C(C)N(c2ccc(Cl)cc2)/C(=C/c2ccc(O)cc2)C1=O	-1%	-7%	1%	-6%	-20
COc1cc(/C=C2\CC(C(C)(C)C)C/C(=C\c3cc(OC)c(OC)c(OC)c3)C2=O)cc(OC)c1OC (stereo unspecified)	0%	.	0%	.	-98*
CN(C)c1nc(N)c2ncc(=S)[nH]c2n1	0%	-4%	-19%	i	-32
O=C(Nc1ccccn1)c1cc2ccccc2o1	10µM*	-6%	?	i	-4
COC(=O)C1=C(c2ccc(Cl)c(C(F)(F)F)c2)C[C@@H]2CC[C@H]1N2C(=O)NCCOc1ccccc1Cl	.	?	1%	-27%	.
O=C(COc1ccc(-n2ccnc2)cc1)Nc1cccc(F)c1	2%	.	3%	.	?
Cc1ccc2c(CNCCc3ccco3)c(C(=O)O)n(Cc3ccc(F)cc3)c2c1	.	5%	-4%	4%	-109*
C/C(=N\N=C\c1cccc(F)c1)c1nnn(-c2nonc2N)c1C	0%	-5%	5%	-9%	-2
SMILES	LmPK inhibitor	VACV Venus inh	TbPYK inhibitor	VACV mCherry inh	HCMV antiviral
Cc1cc(C)cc(NC(=O)Cn2c(-c3cncs3)nc3ccccc32)c1	.	11%	1%	3%	-27
O=C(Nc1ccccc1)Nc1nc(-c2ccccc2)cs1	1%	.	-2%	.	?
COc1ccc(CNS(=O)(=O)c2cc(Br)cc3c2N(C(C)=O)C(C)C3)cc1 (stereo unspecified)	0%	-4%	7%	-10%	-39
CCn1ccc2cc(S(=O)(=O)N3CCC(C(=O)NCCc4ccc(SC)cc4)CC3)ccc21	.	-14%	3%	-24%	13
Cc1ccc(CSCc2ccc(C(=O)O)o2)cc1	2%	.	-27%	.	-19
COC(=O)C1CN(C(=O)COc2cc(C)cc(C)c2)c2ccccc2O1 (stereo unspecified)	11%	.	-8%	.	43
Cc1oc(-c2ccc(Cl)cc2)nc1CN1CCC(C(=O)NCCCN2CCCC2=O)CC1	-1%	-19%	2%	-8%	-16
COc1ccccc1N1CCN(S(=O)(=O)CCNC(=O)c2ccccc2Br)CC1	3%	-14%	-6%	-26%	-38
CCC(CC)NC(=O)C1CCN(c2ccc(S(=O)(=O)N3CCOCC3)cc2[N+](=O)[O-])CC1	.	.	4%	.	-8
CNCCNC[C@H](Cc1cccc2ccccc12)NCCc1ccccc1	.	-12%	-1%	?	-100*
CC1=C(O)C(=O)C=C2C1=CC=C1[C@]2(C)CC[C@@]2(C)C3C[C@](C)(C(=O)O)CC[C@@]3(C)CC[C@@]12C (stereo partly specified)	.	11µM*	.	14µM*	.
COc1ccc(CN2C(=O)C(n3ccc4ccccc43)c3ccccc32)cc1 (stereo unspecified)	.	.	.	.	14
c1ccc(Sc2cccc3ccccc23)c(CNC2=NCCN2)c1	-2%	-28%	-6%	-5%	-67*
COc1ccc(-c2cc(C(=O)NCCc3ccccc3)c3c(-c4ccccc4)[nH]nc3n2)cc1	.	?	2%	?	-82*
CC(=O)c1cnn(-c2ccccc2)c1C	-2%	-9%	-8%	10%	-24
O=C1CCN(Cc2ccccc2)CCN1[C@H](COc1ccccc1)c1ccccc1	-2%	-7%	5%	-12%	21
CCN(CC)CCNCC1C(=O)O[C@@H]2C[C@@]3(C)CCC[C@H](C)C3=C[C@H]12 (stereo partly specified)	0%	10µM*	-6%	4.5µM*	?
CC(NCC(=O)Nc1ccccc1C(=O)NC1CC1)c1cccc(C(F)(F)F)c1 (stereo unspecified)	.	.	-2%	.	14
CC(=O)NC(=S)Nc1cccc(S(=O)(=O)NC2=NCCC2)c1	-4%	10%	-8%	-11%	-21
COc1cc(OC)cc(-c2c(-c3cccs3)c3cc(-c4cnc(OC)nc4)ccc3n2C)c1	.	-19%	1%	i	-78*
CSc1ccc(/C=C/c2cc(=O)c3ccccc3[nH]2)cc1	1%	-13%	-10%	-17%	-25
O=C(Nc1c2c(nn1-c1ccc(Cl)cc1)CS(=O)(=O)C2)c1ccc2c(c1)OCO2	8%	.	-1%	.	-2
CN(/N=C/c1cc(Br)cc(Br)c1O)c1cccc(C(F)(F)F)n1	1%	?	0%	?	-65*
Cc1cccc(C)c1OCc1cc(=O)n2ccsc2n1	.	-11%	-6%	-11%	-21
